# Assays:
# Experiment in all cases: DAPPL (digital affinity profiling via proximity ligation, sequencing); 10 mM Tris-HCl pH 7.5, 50 mM NaCl, 1 mM DTT, 4% glycerol, room temperature, 30 min; GST-TFs on glutathione beads, 16-mer random dsDNA library, 0.1% formaldehyde crosslink after washing; high values mean tight binding
# FEV = biological target: T1, FEV (Homo sapiens, UniProt Q99581 1-238); conditions: protein: recombinant; tags: N-terminal GST; dsDNA, one strand shown
# T1 sequence: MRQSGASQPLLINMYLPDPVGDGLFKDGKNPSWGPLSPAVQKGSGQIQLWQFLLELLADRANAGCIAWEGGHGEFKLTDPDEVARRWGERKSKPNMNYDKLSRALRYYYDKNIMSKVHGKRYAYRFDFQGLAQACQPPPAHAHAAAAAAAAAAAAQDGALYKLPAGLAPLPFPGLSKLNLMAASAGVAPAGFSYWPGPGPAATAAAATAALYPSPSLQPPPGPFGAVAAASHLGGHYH
# Procedure, shortened: (§1)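 GST fusions of human transcription factors were expressed in yeast and captured with glutathione beads. Once given DNA barcodes and pooled alongside a tag-only sample, they were incubated for 30 min at room temperature with 200 nmole of a random double-stranded 16-mer DNA library in Tris/NaCl/DTT/glycerol buffer, then washed, crosslinked (0.1% formaldehyde), proximity-ligated, PCR-amplified and sequenced on an Illumina NextSeq500. The binding signal of each hexamer is its read frequency for a factor divided by its frequency for the tag-only sample.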
# ETV5 = ETV5 (Homo sapiens, UniProt P41161 1-510); conditions: protein: recombinant; tags: N-terminal GST; dsDNA, one strand shown
# Sequence of ETV5 (P41161 whole entry): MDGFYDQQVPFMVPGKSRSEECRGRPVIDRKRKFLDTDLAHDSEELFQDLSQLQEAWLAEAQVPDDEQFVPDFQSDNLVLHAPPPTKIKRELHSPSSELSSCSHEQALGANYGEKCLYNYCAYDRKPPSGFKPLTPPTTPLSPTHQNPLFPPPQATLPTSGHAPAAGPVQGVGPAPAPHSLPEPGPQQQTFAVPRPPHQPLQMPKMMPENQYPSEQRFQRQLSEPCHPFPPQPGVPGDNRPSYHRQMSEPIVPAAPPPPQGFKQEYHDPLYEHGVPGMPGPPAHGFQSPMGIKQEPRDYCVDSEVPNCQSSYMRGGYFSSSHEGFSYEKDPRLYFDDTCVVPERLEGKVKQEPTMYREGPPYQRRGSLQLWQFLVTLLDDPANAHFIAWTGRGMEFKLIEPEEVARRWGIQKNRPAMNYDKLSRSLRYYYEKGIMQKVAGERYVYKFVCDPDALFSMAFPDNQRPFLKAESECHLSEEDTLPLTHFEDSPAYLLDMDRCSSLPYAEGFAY
# Procedure, shortened: as §1
# HSF1 = HSF1 (Homo sapiens, UniProt Q00613 1-529); conditions: protein: recombinant; tags: N-terminal GST; chain copies: 3; dsDNA, one strand shown
# Sequence of HSF1 (Q00613 whole entry): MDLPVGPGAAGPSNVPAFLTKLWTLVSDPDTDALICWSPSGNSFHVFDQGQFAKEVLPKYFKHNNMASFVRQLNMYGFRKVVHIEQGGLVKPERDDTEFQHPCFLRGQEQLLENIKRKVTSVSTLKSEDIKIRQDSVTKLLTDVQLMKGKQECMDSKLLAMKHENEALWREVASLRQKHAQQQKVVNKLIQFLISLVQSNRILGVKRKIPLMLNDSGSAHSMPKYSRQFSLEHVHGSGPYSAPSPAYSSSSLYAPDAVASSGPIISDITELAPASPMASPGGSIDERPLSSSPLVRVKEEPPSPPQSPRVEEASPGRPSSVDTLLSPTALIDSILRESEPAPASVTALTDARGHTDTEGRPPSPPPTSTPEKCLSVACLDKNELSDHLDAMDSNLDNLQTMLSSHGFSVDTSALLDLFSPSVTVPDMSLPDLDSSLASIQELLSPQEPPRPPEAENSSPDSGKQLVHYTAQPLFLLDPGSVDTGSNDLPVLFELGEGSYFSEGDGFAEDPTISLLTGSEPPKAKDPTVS
# Procedure, shortened: as §1
# SPIC = biological target: T2, SPIC (Homo sapiens, UniProt Q8N5J4 1-248); conditions: protein: recombinant; tags: N-terminal GST; dsDNA, one strand shown
# T2 sequence: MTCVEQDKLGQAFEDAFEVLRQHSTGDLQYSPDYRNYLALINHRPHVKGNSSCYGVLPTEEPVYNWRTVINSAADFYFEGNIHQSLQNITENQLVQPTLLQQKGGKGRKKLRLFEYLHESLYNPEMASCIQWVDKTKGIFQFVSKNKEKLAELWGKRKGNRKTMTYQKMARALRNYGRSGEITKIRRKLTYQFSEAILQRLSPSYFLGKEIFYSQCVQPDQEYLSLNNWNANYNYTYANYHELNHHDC
# Procedure, shortened: as §1
# ELF4 = ELF4 (Homo sapiens, UniProt Q99607 1-663); conditions: protein: recombinant; tags: N-terminal GST; dsDNA, one strand shown
# Sequence of ELF4 (Q99607 whole entry): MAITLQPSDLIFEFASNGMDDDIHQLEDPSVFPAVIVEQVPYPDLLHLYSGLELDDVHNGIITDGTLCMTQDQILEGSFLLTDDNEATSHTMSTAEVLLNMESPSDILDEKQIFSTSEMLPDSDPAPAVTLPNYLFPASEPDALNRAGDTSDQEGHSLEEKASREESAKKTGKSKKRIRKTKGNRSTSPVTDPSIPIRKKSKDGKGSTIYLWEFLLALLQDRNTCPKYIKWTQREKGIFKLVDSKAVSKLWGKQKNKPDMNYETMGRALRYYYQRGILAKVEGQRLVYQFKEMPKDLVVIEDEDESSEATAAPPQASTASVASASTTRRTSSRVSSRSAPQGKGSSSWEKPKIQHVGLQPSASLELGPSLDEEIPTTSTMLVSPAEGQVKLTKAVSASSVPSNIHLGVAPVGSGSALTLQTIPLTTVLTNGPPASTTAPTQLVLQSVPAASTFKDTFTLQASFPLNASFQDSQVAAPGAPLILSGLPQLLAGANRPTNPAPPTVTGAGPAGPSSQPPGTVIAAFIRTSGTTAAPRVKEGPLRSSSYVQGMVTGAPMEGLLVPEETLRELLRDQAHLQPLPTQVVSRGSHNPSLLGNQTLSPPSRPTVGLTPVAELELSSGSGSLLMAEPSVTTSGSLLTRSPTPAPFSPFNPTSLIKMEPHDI
# Procedure, shortened: as §1
# ELK4 = biological target: T3, ELK4 (Homo sapiens, UniProt P28324-2 1-405); conditions: protein: recombinant; tags: N-terminal GST; dsDNA, one strand shown
# T3 sequence: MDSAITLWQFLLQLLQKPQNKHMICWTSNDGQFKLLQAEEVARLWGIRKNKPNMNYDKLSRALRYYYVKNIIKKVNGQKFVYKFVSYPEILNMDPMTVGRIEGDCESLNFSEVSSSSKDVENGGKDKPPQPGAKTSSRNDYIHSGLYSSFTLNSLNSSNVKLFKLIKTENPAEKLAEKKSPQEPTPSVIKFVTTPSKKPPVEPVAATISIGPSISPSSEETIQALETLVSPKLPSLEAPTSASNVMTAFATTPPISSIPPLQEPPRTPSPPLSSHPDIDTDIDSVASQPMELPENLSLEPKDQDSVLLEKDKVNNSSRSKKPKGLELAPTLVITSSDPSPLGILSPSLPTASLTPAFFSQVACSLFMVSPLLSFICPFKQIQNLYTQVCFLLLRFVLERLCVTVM
# Procedure, shortened: as §1
# ETV2 = biological target: T4, ETV2 (Homo sapiens, UniProt O00321 1-342); conditions: protein: recombinant; tags: N-terminal GST; dsDNA, one strand shown
# T4 sequence: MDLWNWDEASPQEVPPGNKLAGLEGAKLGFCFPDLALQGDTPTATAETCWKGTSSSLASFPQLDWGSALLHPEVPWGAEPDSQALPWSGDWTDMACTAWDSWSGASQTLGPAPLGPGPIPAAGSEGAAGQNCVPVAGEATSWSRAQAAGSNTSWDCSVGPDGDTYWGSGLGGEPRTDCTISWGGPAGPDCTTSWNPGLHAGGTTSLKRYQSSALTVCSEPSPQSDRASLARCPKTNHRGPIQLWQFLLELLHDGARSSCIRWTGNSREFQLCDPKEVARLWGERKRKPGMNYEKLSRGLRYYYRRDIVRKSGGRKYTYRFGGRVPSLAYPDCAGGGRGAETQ
# Procedure, shortened: as §1
# ELF3 = biological target: T5, ELF3 (Homo sapiens, UniProt P78545 1-371); conditions: protein: recombinant; tags: N-terminal GST; dsDNA, one strand shown
# T5 sequence: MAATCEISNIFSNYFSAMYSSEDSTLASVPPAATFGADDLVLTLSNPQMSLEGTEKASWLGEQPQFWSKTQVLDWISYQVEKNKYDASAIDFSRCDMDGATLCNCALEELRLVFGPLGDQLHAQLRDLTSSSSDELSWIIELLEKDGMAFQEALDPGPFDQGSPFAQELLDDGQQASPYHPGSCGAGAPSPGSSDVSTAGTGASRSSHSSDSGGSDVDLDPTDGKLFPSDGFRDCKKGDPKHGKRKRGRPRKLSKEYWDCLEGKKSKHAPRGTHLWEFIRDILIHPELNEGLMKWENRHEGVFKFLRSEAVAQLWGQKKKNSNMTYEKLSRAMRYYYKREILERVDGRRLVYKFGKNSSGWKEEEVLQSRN
# Procedure, shortened: as §1
# CRX = CRX (Homo sapiens, UniProt O43186 1-299); conditions: protein: recombinant; tags: N-terminal GST; dsDNA, one strand shown
# Sequence of CRX (O43186 whole entry): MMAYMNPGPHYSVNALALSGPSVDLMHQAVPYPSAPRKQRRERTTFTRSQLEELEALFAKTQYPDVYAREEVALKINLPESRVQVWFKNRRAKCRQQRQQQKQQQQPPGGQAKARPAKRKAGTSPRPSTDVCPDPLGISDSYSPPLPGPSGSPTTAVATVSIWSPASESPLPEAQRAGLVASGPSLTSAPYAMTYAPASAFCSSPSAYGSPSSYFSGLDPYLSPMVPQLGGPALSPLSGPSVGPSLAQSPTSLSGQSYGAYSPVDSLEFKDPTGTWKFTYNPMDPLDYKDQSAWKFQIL
# Procedure, shortened: as §1
# ETV1 = ETV1 (Homo sapiens, UniProt P50549 1-477); conditions: protein: recombinant; tags: N-terminal GST; dsDNA, one strand shown
# Sequence of ETV1 (P50549 whole entry): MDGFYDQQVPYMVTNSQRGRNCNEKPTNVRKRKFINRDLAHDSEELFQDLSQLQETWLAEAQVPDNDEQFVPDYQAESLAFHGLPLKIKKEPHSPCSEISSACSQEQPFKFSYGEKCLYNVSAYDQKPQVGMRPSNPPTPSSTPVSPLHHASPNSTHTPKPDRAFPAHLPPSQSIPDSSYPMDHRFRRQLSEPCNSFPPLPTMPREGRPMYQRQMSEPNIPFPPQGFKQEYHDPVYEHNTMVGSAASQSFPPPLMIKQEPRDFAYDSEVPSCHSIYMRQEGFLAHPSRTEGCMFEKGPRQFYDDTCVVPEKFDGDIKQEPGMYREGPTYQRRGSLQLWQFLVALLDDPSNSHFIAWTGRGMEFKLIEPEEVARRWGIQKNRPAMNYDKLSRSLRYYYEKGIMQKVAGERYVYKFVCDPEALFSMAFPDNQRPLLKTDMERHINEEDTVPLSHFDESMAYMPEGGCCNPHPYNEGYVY
# Procedure, shortened: as §1
sequence,measurement,setting,value
TGGTTT,binding signal,FEV,"1.54 fold enrichment (6-mer frequency, TF over GST control)"
same,binding signal,ETV5,"1.71 fold enrichment (6-mer frequency, TF over GST control)"
same,binding signal,HSF1,"1.4 fold enrichment (6-mer frequency, TF over GST control)"
same,binding signal,SPIC,"1.67 fold enrichment (6-mer frequency, TF over GST control)"
same,binding signal,ELF4,"1.54 fold enrichment (6-mer frequency, TF over GST control)"
same,binding signal,ELK4,"1.52 fold enrichment (6-mer frequency, TF over GST control)"
same,binding signal,ETV2,"1.34 fold enrichment (6-mer frequency, TF over GST control)"
same,binding signal,ELF3,"1.5 fold enrichment (6-mer frequency, TF over GST control)"
same,binding signal,CRX,"1.5 fold enrichment (6-mer frequency, TF over GST control)"
same,binding signal,ETV1,"1.69 fold enrichment (6-mer frequency, TF over GST control)"
